Our source for the activity change values is PubChem BioAssay AID720553 (National Center for Advancing Translational Sciences (NCATS), 2013).

Hit rate of the full screen: of about 340,000 compounds, about 3,300 (0.97%) were called active.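 How the source made its calls: active means maximum activity change below -70%; inconclusive means maximum activity change from -70% to -50%; inactive means maximum activity change above -50%.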 The list comes from a sample in which actives are over-represented; it also holds similar structures and randomly drawn compounds.
On the % scale 0 is the no-effect control and ±100 the full control effect.

The experiment relates to Potassium voltage-gated channel subfamily H member 2, brain isoform KCNH2 3.1 (human). Nature of the experiment: qHTS for Inhibitors of KCHN2 3.1: Mutant qHTS. The note with it: U2OS KCNH2 3.1, thallium flux FluxOr; active compounds read low. The method, boiled down: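 We transduce U2OS cells with the mutant 3.1 virus, culture them overnight, load FluxOr with Red40 quencher for 45 min, then add stimulation buffer and read kinetically for 2 min to derive a normalized rate constant.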
As to `COc1cccc(N2CC(NS(=O)(=O)c3cccs3)CC2=O)c1` (centres undefined), the activity change was -5.41% (inactive).

`CN(C)C1=NC[C@H](Cc2ccccc2)N1CCc1ccc(F)cc1`: the activity change is -104% (active).

Turning to `CC(C)NC(=O)Nc1ccc2c(c1)C(=O)N([C@H](C)CO)C[C@H](C)[C@@H](CN(C)Cc1ccc(C(F)(F)F)cc1)OCCCC[C@@H](C)O2`, the activity change was -29.9% (inactive).

On to `CCCN1Cc2cccc(C(=O)NCc3ccccc3)c2C1=O`, for which the activity change is -73.5% (active).

Regarding `Cc1cccc(S(=O)(=O)N(C)C[C@H]2OCc3cnnn3CCCC(=O)N([C@@H](C)CO)C[C@H]2C)c1`, the activity change was 36.2% (inactive).

Turning to `O=C(Nc1c(-c2ccccc2)nc2c(Br)cc(Br)cn12)c1ccco1`, the activity change was -72.2% (active).

In the case of `O=C(Cc1cccs1)Nc1nnc(SCc2ccc(F)cc2)s1`, the activity change is 3.31% (inactive).

Consider `Cc1ccc2c(CN3CCN(S(=O)(=O)c4ccccc4C(F)(F)F)CC3)cc(=O)oc2c1`, for which the activity change is -74.7% (active).

For `O=C(OCc1ccccc1)N1CCC2CC1c1ccc(-c3ccc4c(c3)OCO4)cc12` (centres undefined), the activity change is 6.28% (inactive).

Take `O=C(c1ccc(N2CCCC2=O)cc1)N1CCN(c2ccc(C(F)(F)F)cc2[N+](=O)[O-])CC1`: the activity change was 6.83% (inactive).

In the case of `CCc1cc(C(N)=O)c(NC(=O)c2ccc(OC)cc2)s1`, the activity change is 3.81% (inactive).

As for `COc1ccc(NC(=O)CCCC2CCCCC2)c(OC)c1`, the activity change is 8.96% (inactive).

`COc1ccc(C(=O)OCC(=O)Nc2cc(C)on2)cc1F`: the activity change is -0.754% (inactive).

Take `C[C@H]1CN([C@@H](C)CO)C(=O)CCCn2cc(nn2)CO[C@@H]1CN(C)S(=O)(=O)c1ccc(-c2ccccc2)cc1`: the activity change is -9.74% (inactive).

Take `Cc1ccc(C(c2nnnn2CS(=O)(=O)c2ccc(C)cc2)N2CCC(C(N)=O)CC2)cc1` (centres undefined): the activity change is 1.37% (inactive).

Take `Cc1cc2oc(=O)cc(CN(C)Cc3ccc(OC(F)F)cc3)c2cc1Cl`: the activity change was -76% (active).

For the compound `CNC(=O)C[C@H]1C(=O)N(c2ccc(OC)cc2)C[C@@H]1Cc1ccccc1`, the activity change is 6.56% (inactive).

Regarding `COc1ccc2[nH]c(=O)c(CN(CC3CCCO3)C(=O)Nc3ccccc3)cc2c1` (centres undefined), the activity change is 8.12% (inactive).

Regarding `CCOc1ccc(CC(=O)NC2CCN(Cc3ccccc3)CC2)cc1`, the activity change was 19.9% (inactive).

Consider `Cc1ccc([C@H]2C[C@H](O)[C@@H](n3cc(COC(=O)c4ccccc4)nn3)CN2C(=O)C2CCCCC2)cc1`, for which the activity change was -7.68% (inactive).

In the case of `CN(C)CCNC(=O)/C(=C/c1cccc([N+](=O)[O-])c1)NC(=O)c1ccccc1`, the activity change is -83.8% (active).

For the compound `O=C(COC(=O)CCc1c[nH]c2ccccc12)Nc1cccc(Cl)c1`, the activity change is -6.53% (inactive).

Regarding `O=C(CN1CCSCC1)N/N=C/c1ccc(F)cc1`, the activity change is 1.88% (inactive).

As to `O=C1c2ccccc2C(=O)c2c1cccc2N1CCN(CCO)CC1`, the activity change was -26.5% (inactive).

Consider `Cc1ccc(C(=O)Nc2ccccc2-c2ccccc2)cc1S(=O)(=O)Nc1ccccc1`, for which the activity change is -81.2% (active).

Consider `O=C(CC(CC(=O)c1ccccc1)c1ccco1)c1ccccc1`, for which the activity change is -1.01% (inactive).

On to `OC(CN1C2=NCCCN2c2ccccc21)c1ccc(Br)cc1` (centres undefined), for which the activity change is -80.8% (active).

Regarding `Cc1ccc(-c2nc3ccc(Cl)cn3c2Cc2ccccc2)cc1`, the activity change is -5.74% (inactive).

As to `C[C@@H]1CN([C@@H](C)CO)C(=O)c2c(c3ccccc3n2C)-c2ccccc2CO[C@H]1CN(C)C(=O)C1CC1`, the activity change is 14.8% (inactive).

As to `CCOC(=O)C1CCCN(S(=O)(=O)c2ccc(-n3cnnn3)c(C)c2)C1` (centres undefined), the activity change is 10.1% (inactive).

Turning to `CNC(=O)NC(=O)C(C)N1CCN(C/C=C/c2ccccc2)CC1` (centres undefined), the activity change was -32.3% (inactive).

As for `CCOCCc1nn2c(=O)cc(CSCC(=O)Nc3cccc(C)c3C)nc2s1`, the activity change was 4.66% (inactive).

With `CCN(CC)C(=O)C1=C(C)N(Cc2ccc(OC)cc2)C(=O)C(CC(=O)NCCCCc2ccccc2)C1` (centres undefined), the activity change was -3.76% (inactive).

With `CCCC[C@@H]1CN=C(N)N1CCc1cccc(F)c1`, the activity change was 17.6% (inactive).

In the case of `COCCCn1c(C(=O)NC2CCCCC2)cc2c(=O)n3cccc(C)c3nc21`, the activity change was 5.72% (inactive).

In the case of `O=C(CSc1nnc(-c2ccccn2)n1-c1ccccc1)Nc1ccc2c(c1)OCO2`, the activity change was 2.89% (inactive).

As for `COc1ccc(CCNC(=O)COC(=O)Cc2ccccc2F)cc1`, the activity change was 8.82% (inactive).

Turning to `O=C(Nc1cc(F)ccc1F)c1ccc2c(=O)n3c(nc2c1)CCC3`, the activity change is -2.54% (inactive).

Turning to `O=C1NC(Cc2ccccc2)c2nc3ccc(Br)cc3c(=O)n2-c2cc3ccccc3cc21` (centres undefined), the activity change is -16.2% (inactive).

In the case of `CCOC(=O)CSc1nc(N2CCOCC2)c2c(c1C#N)CC(C(C)C)OC2` (centres undefined), the activity change was 9.26% (inactive).

For `C[C@H]1Cn2cnc(C(=O)N[C@@H](Cc3c[nH]c4ccccc34)C(=O)OC(C)(C)C)c2C(=O)N1`, the activity change is -11.5% (inactive).

As for `CCCCN(CCCC)C(=O)CCS(=O)(=O)c1ccc2c(c1)n(C)c(=O)c(=O)n2C`, the activity change was -1.58% (inactive).

Turning to `COC(=O)C[C@H]1C[C@@H]2c3cc(NC(=O)Nc4ccccc4)ccc3O[C@@H]2[C@@H](CO)O1`, the activity change was 4.16% (inactive).

With `CCCc1ccc(OCC(O)CN2CCN(C(=O)OCC)CC2)cc1` (centres undefined), the activity change is -6.68% (inactive).

As to `O=C(C[C@H]1C[C@H]2c3cc(NS(=O)(=O)c4ccc(F)cc4)ccc3O[C@H]2[C@H](CO)O1)NCc1cc(F)ccc1F`, the activity change is -4.51% (inactive).

For the compound `N#Cc1ccc(CN2CCN(CC(=O)Nc3ccccc3C(=O)NC3CC3)CC2)cc1`, the activity change was -103% (active).

For the compound `COc1ccc(Cn2nnc3c(=O)[nH]c(C4CCN(C(=O)c5ccccc5Cl)CC4)nc32)cc1`, the activity change is -29.8% (inactive).

Take `COc1ccc(F)c(-c2nc(CN3CCC(c4ccccc4)CC3)c(C)o2)c1`: the activity change is -31.2% (inactive).

Turning to `Cc1ccc(NC(=O)c2ccc(Oc3ncccn3)cc2)cc1`, the activity change was 10.8% (inactive).

For `COCC(=O)N(C)C[C@H]1Oc2cc(Br)ccc2S(=O)(=O)N([C@H](C)CO)C[C@H]1C`, the activity change was -6.83% (inactive).

With `C[C@H]1CN([C@@H](C)CO)S(=O)(=O)c2ccc(Br)cc2O[C@H]1CN(C)C(=O)c1cnccn1`, the activity change was 10.6% (inactive).

For the compound `Cc1ccc(Cc2c(-c3ccc(C)cc3)nc3c4ccccc4ccn23)cc1`, the activity change was -46.3% (inactive).

Turning to `COc1ccc(C(=O)NCC2CCCO2)cc1S(=O)(=O)NCc1ccc(Cl)cc1` (centres undefined), the activity change is -6.01% (inactive).

Turning to `CC(NC(=O)c1cc(-c2ccccc2)on1)c1ccccc1` (centres undefined), the activity change is -114% (active).
